Measured values from paper PMC4336329 (PLoS ONE, 2015).
In all, about 310,000 compounds went through this assay and about 14,000 (4.5%) showed an effect of 50% or more. The effect is printed as a negative number. This is one part of a sample in which strong results are shown more often than they occur.

The molecules below were run against human ether-à-go-go-related gene (hERG) potassium channel (human, UniProt Q12809) (assay: primary screen, population patch clamp on CHO cells stably expressing hERG; higher = less effect of the substance).
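Further: peak tail current of the secondary pulse compared with the same well before compound.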

human ether-à-go-go-related gene (hERG) potassium channel, sequence (Q12809 whole entry, looked up): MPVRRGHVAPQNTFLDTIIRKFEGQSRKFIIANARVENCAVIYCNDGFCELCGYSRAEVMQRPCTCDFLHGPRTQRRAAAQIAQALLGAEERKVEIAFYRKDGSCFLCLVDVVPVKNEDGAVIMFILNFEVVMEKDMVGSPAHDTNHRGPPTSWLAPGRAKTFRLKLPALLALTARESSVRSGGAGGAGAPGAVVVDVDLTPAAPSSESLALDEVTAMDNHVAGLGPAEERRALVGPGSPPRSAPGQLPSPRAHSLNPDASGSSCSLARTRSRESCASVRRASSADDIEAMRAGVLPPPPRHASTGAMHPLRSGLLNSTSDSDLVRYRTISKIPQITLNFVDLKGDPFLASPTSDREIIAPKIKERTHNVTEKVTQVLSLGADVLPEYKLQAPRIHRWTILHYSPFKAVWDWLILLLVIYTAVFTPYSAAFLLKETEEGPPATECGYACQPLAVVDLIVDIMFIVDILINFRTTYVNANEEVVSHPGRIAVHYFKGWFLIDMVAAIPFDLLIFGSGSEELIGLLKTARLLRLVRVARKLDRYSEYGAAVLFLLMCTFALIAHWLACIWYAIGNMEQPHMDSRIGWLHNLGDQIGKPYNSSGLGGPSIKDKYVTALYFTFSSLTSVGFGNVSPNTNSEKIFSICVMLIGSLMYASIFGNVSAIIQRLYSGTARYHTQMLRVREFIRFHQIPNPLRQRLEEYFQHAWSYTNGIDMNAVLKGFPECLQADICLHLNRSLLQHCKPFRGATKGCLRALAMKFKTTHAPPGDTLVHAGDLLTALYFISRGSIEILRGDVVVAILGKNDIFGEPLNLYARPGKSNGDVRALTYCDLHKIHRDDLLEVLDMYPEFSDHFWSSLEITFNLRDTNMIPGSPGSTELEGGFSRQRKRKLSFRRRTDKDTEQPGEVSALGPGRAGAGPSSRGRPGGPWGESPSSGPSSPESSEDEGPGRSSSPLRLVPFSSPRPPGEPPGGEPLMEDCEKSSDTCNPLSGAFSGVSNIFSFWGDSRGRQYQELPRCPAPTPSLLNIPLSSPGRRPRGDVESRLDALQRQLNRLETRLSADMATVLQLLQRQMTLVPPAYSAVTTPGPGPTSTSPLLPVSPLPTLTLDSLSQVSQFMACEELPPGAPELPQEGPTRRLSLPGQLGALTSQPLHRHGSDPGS

| Structure (SMILES) | hERG current change (%, negative = inhibition) at 10uM [%] |
| --- | --- |
| CC(=O)c1ccc(N(CC(=O)NC2CCCCC2)C(=O)CNC(=O)c2ccco2)cc1 | -7.74 |
| CCN1CCN(c2ccc(S(=O)(=O)N3CCCCC3)cc2NC(=O)c2cccc(NC(C)=O)c2)CC1 | -71.3 |
| OC1CCN(Cc2cccc(Oc3ccccc3)c2)CC1 | 6.4 |
| CCOc1cccc(=O)c2c(C)n(Cc3ccco3)c(C)c12 | -11.5 |
| C=CCc1ccc(OCC(O)CN2CCCCC2C)c(OC)c1.Cl (stereo not drawn) | -55.1 |
| CN(C(=O)c1ccc(NC(=O)Cc2ccc(NC(=O)C3CCN(C(=O)CCc4ccccc4)CC3)cc2)cc1)C1CC1 | 9.51 |
| CCOC(=O)c1c(C)oc2cc(Cl)c(O)c(CN(C)C)c12 | -6.79 |
| COc1ccc(-c2csc(N(CCCN3CCOCC3)C(=O)CCl)n2)cc1.Cl | 3.28 |
| CCCn1c(O)c(N=NC(=O)c2cccnc2)c2cc(Br)ccc21 | -3.7 |
| COc1ccc(S(=O)(=O)N(C)CC(=O)NCc2cccnc2)cc1 | -31.8 |
| O=C(CC1SC(N2CCCCC2)=NC1=O)Nc1ccc(C(=O)O)cc1 (stereo not drawn) | 22.1 |
| Cc1ccc(C(=O)C(OC(=O)CNC(=O)c2ccc(Cl)cc2)c2ccccc2)cc1 (stereo not drawn) | 2.15 |
| O=C(Cn1c(=O)c(=O)n(Cc2ccccc2)c2ccc(Cl)cc21)Nc1ccc(F)cc1F | 21.3 |
| C=CCn1c(SCc2ccc(C(=O)OC)cc2)nnc1-c1sc(N)nc1C | -8.5 |
| Cc1nonc1OCCNc1ccc([N+](=O)[O-])cc1[N+](=O)[O-] | -54.7 |
| CN1CCc2c(sc3nc(NN)n(-c4ccc(Cl)cc4)c(=O)c23)C1 | 14.6 |
| O=C(NCC1CCCO1)c1ccc(NC(=O)c2ccc([N+](=O)[O-])cc2)cc1 (stereo not drawn) | -2.58 |
| CCn1c(NC(=O)c2ccc(F)cc2)c2ccccc2nc1=O | -11.7 |
| CN(C)S(=O)(=O)N1CCN(CC(O)COc2ccc(C(=O)c3ccccc3)cc2)CC1 (stereo not drawn) | -70.2 |
| COc1cccc(CC(=O)Nc2ccccc2N2CCCC2)c1 | -5.39 |
| CCCn1c2ccccc2c2cnn(CC(=O)NCCCN3C(C)CCCC3C)c(=O)c21 (stereo not drawn) | -41.8 |
| COc1ccc([C@@H]2CC=C(C(=O)O)[C@H](c3ccc(F)cc3)N2S(=O)(=O)c2ccc(C)cc2)cc1OC | 10.5 |
| COc1ccc(-c2csc3[nH]c(=S)n(-c4ccccc4)c(=O)c23)cc1OC | 23.8 |
| Cc1cccc(NC(=O)c2oc3c(c2C)C(=O)CC(C)(C)C3)n1 | -14.9 |

| Structure (SMILES) | hERG current change (%, negative = inhibition) at 10uM [%] |
| --- | --- |
| COc1ccc(OC)c(NC(=O)CSc2nnc(C3CCCCC3)n2N)c1 | -17.4 |
| Cc1ccc(NCc2cccnc2)cc1 | 2.82 |
| CCOc1cc(C(=O)N2CCC(CC3CC(c4ccc(Cl)cc4)=NO3)(C(=O)NCC3CCCCC3)CC2)cc(OCC)c1OCC (stereo not drawn) | 1.25 |
| Cc1cc(C)n2ncc(-c3cccc(Br)c3)c2n1 | 5.79 |
| Nc1nc2n(n1)C(c1ccccc1)CC(c1ccc(F)cc1)N2 (stereo not drawn) | -10.1 |
| Cc1ccc(N2CCN(C(=O)c3cccc([N+](=O)[O-])c3)CC2)cc1Cl | -19.1 |
| O=C(CCCc1nc(-c2ccc(Cl)cc2)no1)Nc1cccnc1 | -24.6 |
| O=S(=O)(Nc1ccccn1)c1ccc(-n2cccn2)cc1 | 21.3 |
| COc1ccc(C2SCC(=O)N2CC23CC4CC(CC(C4)C2)C3)cc1 (stereo not drawn) | 3.15 |
| Cc1cccc(NC(=O)CN2CCN(C(=O)CNC(=O)Cc3cccc4ccccc34)CC2)c1C | -57.4 |
| COc1ccccc1/C=C/CN1CCCC(CCC(=O)NCc2ccc(F)c(F)c2)C1 (stereo not drawn) | -70 |
| COc1ccc(OC)c(C(c2nnnn2C2CCCC2)N2CCc3ccccc3C2)c1 (stereo not drawn) | -11.1 |
| Cc1ccc(-n2nc3c(=O)n(CC(=O)NCCC4=CCCCC4)nc(C)c3c2C)cc1 | 2.08 |
| NC(=O)C1CCN(c2oc(-c3ccc(F)cc3)nc2S(=O)(=O)c2ccccc2)CC1 | -17.4 |
| NC(=S)Nc1cccc2cnccc12 | 1.4 |
| CCc1ccc(CN2CCCC(CCC(=O)N3CCN(c4ccccn4)CC3)C2)o1 (stereo not drawn) | -58.7 |
| COc1ccc2c(c1OC)C(=O)OC2C1c2c(cc3c(c2OC)OCO3)CCN1C.Cl.O (stereo not drawn) | -13.7 |
| CCN1C(=NCc2ccc(OC)cc2)N[C@@H](CCc2ccccc2)[C@H](C(=O)NCc2ccc(OC)cc2)[C@H]1C | -65.4 |
| O=C(c1nn(Cc2ccccc2)c(=O)c2ccccc12)N1CCN(C/C=C/c2ccccc2)CC1 | -57.7 |
| Cc1ccc(OCc2cc(C(=O)NC(C)Cc3cccc(C)n3)no2)cn1 (stereo not drawn) | 17.8 |
| COc1ccc2nc(/C=N/NC(=O)[C@H](C)NC(=O)OC(C)(C)C)ccc2c1 | -7.25 |
| CCCCN(CCCC)C(=O)CCS(=O)(=O)c1ccc2c(c1)n(C)c(=O)c(=O)n2C | -69.2 |
| Cc1cccc(CN2CCCC(C(=O)c3cccc(OC(C)C)c3)C2)n1 (stereo not drawn) | -40 |
| COCC(=O)N1CCC(Oc2ccc(C(=O)N3CCCCCCC3)cc2)CC1 | 22.7 |

| Structure (SMILES) | hERG current change (%, negative = inhibition) at 10uM [%] |
| --- | --- |
| O=c1c2ccccc2oc2cc(C#Cc3ccccn3)ccc12 | 7.36 |
| Cl.Clc1ccccc1CSC1=NCCCN1 | 0.0434 |
| CC(C(=O)NCC(=O)Nc1ccc(F)c(F)c1F)N1CCN(c2ccc(O)cc2)CC1 (stereo not drawn) | -6.1 |
| CC(=O)c1cc(CC=C(C)C)c(O)cc1O | -3.51 |
| Brc1c(CSc2nc3ccccc3o2)nc2ncccn12 | -51.8 |
| Cc1ccc(CNC(=O)CCC(=O)Nc2nnc(C3CCCCC3)s2)cc1 | 17.6 |
| CN(CC(=O)Nc1ccccc1Cl)C(=O)COC(=O)c1ccccc1[N+](=O)[O-] | -6.07 |
| CCOc1ccc2nc(N(CCN(CC)CC)C(=O)c3cccc([N+](=O)[O-])c3)sc2c1.Cl | -59.5 |
| O=C(c1cc([N+](=O)[O-])ccc1N1CCCC1)N1CCCC1 | -0.904 |
| COc1ccccc1NS(=O)(=O)c1ccc2oc(=S)[nH]c2c1 | 2.14 |
| Cc1ccc(S(=O)(=O)N(CC(=O)Nc2ccc(C(N)=O)cc2)C(=O)N2CCN(C)CC2)cc1 | -0.0686 |
| OCCC1CN(C2CCN(c3ccccc3)CC2)CCN1Cc1ccc(F)c(F)c1 (stereo not drawn) | -71.2 |
| CCOC(=O)C1(CCCc2ccccc2)CCN(C(=O)CCc2cnccn2)CC1 | -66.4 |
| CCc1ccc2[nH]c(=O)c(CN(CCN3CCCC3)C(=O)NC3CCCCC3)cc2c1 | -40.9 |
| Cc1ccc(C(=O)N2CCN(c3nc4ccccc4n3C)CC2)cc1 | -70.3 |
| CCOc1ccc(C(=O)NC(=S)NCc2cccnc2)cc1[N+](=O)[O-] | -2.86 |
| Cc1ccc(C(=O)NCC(=O)OCC(=O)c2ccccc2)s1 | -12.6 |
| C#CCOCCOCCOCCNc1nc(N2CCN(C(=O)[C@H](C(C)C)n3cc(CCO)nn3)CC2)nc(N2CCN(C(=O)[C@H](C(C)C)n3cc(CCO)nn3)CC2)n1 | 2.97 |
| COc1ccc(N2C(=O)CC(NNC(=O)c3cc(C)oc3C)C2=O)cc1 (stereo not drawn) | 23.6 |
| COc1cc(NC(=O)Cn2nc(C(F)(F)F)c(Br)c2C)cc([N+](=O)[O-])c1 | 27.7 |
| O=C(c1cccs1)N1CCN=C1SCc1ccccc1 | 7.77 |
| Cc1ccc(C(=O)NC2CCCC(C)C2C)cc1S(=O)(=O)N1CCCCC1 (stereo not drawn) | -20.6 |
| CCC(C(=O)Nc1ccncc1)c1ccccc1 (stereo not drawn) | 0.0329 |
| COC(=O)c1cc(COC(=O)c2cccnc2SC)oc1C | -5.24 |

| Structure (SMILES) | hERG current change (%, negative = inhibition) at 10uM [%] |
| --- | --- |
| O=C(CCC(=O)N1CCN(c2ccc(O)cc2)CC1)c1cccs1 | -3.11 |
| CCCCOc1ccc(-c2csc(N)n2)cc1[N+](=O)[O-] | 11.2 |
| CCC[N+]12CCC(CC1)C(=C(c1ccccc1)c1ccccc1)C2.[Br-] | -70.1 |
| COc1cc2c(cc1OC)CN(S(=O)(=O)c1cccc(F)c1)CC2 | 18.6 |
| Cc1c(Cl)c([N+](=O)[O-])nn1CCCC(=O)Nc1ccc(Cl)cc1Cl | -45.1 |
| CCCCCN(C(=O)COC(=O)COc1c(C)cc(C)cc1C)c1c(N)n(CCCC)c(=O)[nH]c1=O | -14.4 |
| COc1ccc(-c2csc(Nc3cccc(C)n3)n2)cc1C | 5.87 |
| Cc1cccc(N2C(S)=C(C#N)C(=O)NC2c2cccs2)c1 (stereo not drawn) | 13 |
| CCC1CCCCN1S(=O)(=O)c1ccc(C(=O)N(CCCN(C)C)c2nc3cc4c(cc3s2)OCO4)cc1.Cl (stereo not drawn) | -56 |
| Clc1ccc(CN(CC2CCCO2)C(c2cccs2)c2nnnn2C2CCCC2)cc1 (stereo not drawn) | 3.97 |
| CCN(CC)c1ccc2c(c1)oc(=O)c1c(Cl)cc(=O)oc12 | 14.8 |
| C=CCn1c(SCC(=O)Nc2ccc(OC)cc2)nnc1-c1cnccn1 | -23.1 |
| Cn1c(CN2CCOCC2)nc2cc(NC(=O)c3ccc(F)cc3)ccc21 | -12.5 |
| Cc1cc(NC(=O)c2ccc3nc(-c4ccccc4)c(-c4ccccc4)nc3c2)no1 | 6.59 |
| O=C(CN1CCN(S(=O)(=O)c2ccc(F)cc2)CC1)c1ccc(O)c(O)c1 | -34.9 |
| COc1ccc(OC)c(S(=O)(=O)n2cnc3ccccc32)c1 | -5.26 |
| O=C(O)c1ccccc1-c1ccccc1C(=O)Nc1ccccc1-c1ccccc1 | 19.8 |
| Cc1cc(NC(=O)c2c([N+](=O)[O-])cnn2C)no1 | 14.2 |
| CC(=O)SC(C)CC(=O)Nc1ccccc1 (stereo not drawn) | 7.33 |
| COc1ccc(CN2CCCC(C(=O)c3ccc(Cl)cc3)C2)c(OC)c1 (stereo not drawn) | -75.2 |
| O=C(CCCN1C(=O)c2ccccc2C1=O)NCc1ccco1 | 6.15 |
